# Test results: PubChem BioAssay (EPA / NIEHS)
# Inconclusive results are not listed. The source made the active and inactive calls. Rule for the calls: active = hit-call score of the fitted dose curve at least 0.9, where 1 is the maximum; inconclusive = response in the unintended direction; inactive = score below 0.9.
# Legend:
# [1] = target: human Raf-1 Proto-Oncogene, serine/threonine Kinase (RAF1), RAF1 (gene 5894) (UniProt P04049); experiment: NVS_ENZ_hRAF1: NovaScreen (NVS) Enzymatic Assay for human Raf-1 Proto-Oncogene, serine/threonine Kinase (RAF1) (AID 2283216)
# Method in brief: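 Cell-free recombinant kinase with specific fluorescent substrate, product separated by electrophoretic mobility shift; read 1 h after dosing. Primary screen at 25 uM in duplicate; hits then run in concentration-response up to 50 uM, fitted as loss of signal versus DMSO.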
# [2] = target: human Sirtuin 2 (SIRT2), SIRT2 (gene 22933) (UniProt Q8IXJ6); experiment: NVS_ENZ_hSIRT2: NovaScreen (NVS) Enzymatic Assay for human Sirtuin 2 (SIRT2) (AID 2283217)
# Sequence of human Sirtuin 2 (SIRT2), SIRT2 (gene 22933) (Q8IXJ6 whole entry, looked up): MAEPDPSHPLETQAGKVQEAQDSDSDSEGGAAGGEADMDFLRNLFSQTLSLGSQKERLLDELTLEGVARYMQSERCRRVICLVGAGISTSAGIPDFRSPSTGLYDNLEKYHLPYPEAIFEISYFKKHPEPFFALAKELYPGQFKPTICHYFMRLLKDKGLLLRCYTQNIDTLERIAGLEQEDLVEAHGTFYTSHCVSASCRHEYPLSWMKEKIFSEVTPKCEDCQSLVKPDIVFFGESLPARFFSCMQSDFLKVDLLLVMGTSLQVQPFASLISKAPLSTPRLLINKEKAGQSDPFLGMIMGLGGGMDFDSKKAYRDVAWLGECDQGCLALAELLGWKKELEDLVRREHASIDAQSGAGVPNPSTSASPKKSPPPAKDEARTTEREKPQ
# Method in brief: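 Cell-free recombinant human SIRT2, fluorescent substrate with product separated by electrophoretic mobility shift, 1 hr. Screened in duplicate at 25 uM; hits rerun singly in concentration-response up to 50 uM, relative to DMSO.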
# [3] = target: human Sirtuin 1 (SIRT1), SIRT1 (gene 23411) (UniProt Q96EB6); experiment: NVS_ENZ_hSIRT1: NovaScreen (NVS) Enzymatic Assay for human Sirtuin 1 (SIRT1) (AID 2283219)
# Method in brief: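 Cell-free recombinant SIRT1 with a fluorescent substrate; substrate and product separated by electrophoretic mobility shift and read by fluorescence intensity, 1 h after dosing. Primary screen at 25 uM in duplicate; hits re-run in concentration-response up to 50 uM, relative to DMSO.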
# [4] = target: human Sirtuin 3 (SIRT3), SIRT3 (gene 23410) (UniProt Q9NTG7); experiment: NVS_ENZ_hSIRT3: NovaScreen (NVS) Enzymatic Assay for human Sirtuin 3 (SIRT3) (AID 2283222)
# Method in brief: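 Cell-free enzyme assay with recombinant protein and fluorescent substrate, product separated by electrophoretic mobility shift; read 1 hour after dosing. Screened in duplicate at 25 uM, then singleton concentration-response up to 50 uM; loss of signal versus DMSO.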
# [5] = target: human Tyrosine Protein Kinase Receptor Tie-2 (Tie2), TEK (gene 7010) (UniProt Q02763); experiment: NVS_ENZ_hTie2: NovaScreen (NVS) Enzymatic Assay for human Tyrosine Protein Kinase Receptor Tie-2 (Tie2) (AID 2283225)
# Sequence of human Tyrosine Protein Kinase Receptor Tie-2 (Tie2), TEK (gene 7010) (Q02763 whole entry, looked up): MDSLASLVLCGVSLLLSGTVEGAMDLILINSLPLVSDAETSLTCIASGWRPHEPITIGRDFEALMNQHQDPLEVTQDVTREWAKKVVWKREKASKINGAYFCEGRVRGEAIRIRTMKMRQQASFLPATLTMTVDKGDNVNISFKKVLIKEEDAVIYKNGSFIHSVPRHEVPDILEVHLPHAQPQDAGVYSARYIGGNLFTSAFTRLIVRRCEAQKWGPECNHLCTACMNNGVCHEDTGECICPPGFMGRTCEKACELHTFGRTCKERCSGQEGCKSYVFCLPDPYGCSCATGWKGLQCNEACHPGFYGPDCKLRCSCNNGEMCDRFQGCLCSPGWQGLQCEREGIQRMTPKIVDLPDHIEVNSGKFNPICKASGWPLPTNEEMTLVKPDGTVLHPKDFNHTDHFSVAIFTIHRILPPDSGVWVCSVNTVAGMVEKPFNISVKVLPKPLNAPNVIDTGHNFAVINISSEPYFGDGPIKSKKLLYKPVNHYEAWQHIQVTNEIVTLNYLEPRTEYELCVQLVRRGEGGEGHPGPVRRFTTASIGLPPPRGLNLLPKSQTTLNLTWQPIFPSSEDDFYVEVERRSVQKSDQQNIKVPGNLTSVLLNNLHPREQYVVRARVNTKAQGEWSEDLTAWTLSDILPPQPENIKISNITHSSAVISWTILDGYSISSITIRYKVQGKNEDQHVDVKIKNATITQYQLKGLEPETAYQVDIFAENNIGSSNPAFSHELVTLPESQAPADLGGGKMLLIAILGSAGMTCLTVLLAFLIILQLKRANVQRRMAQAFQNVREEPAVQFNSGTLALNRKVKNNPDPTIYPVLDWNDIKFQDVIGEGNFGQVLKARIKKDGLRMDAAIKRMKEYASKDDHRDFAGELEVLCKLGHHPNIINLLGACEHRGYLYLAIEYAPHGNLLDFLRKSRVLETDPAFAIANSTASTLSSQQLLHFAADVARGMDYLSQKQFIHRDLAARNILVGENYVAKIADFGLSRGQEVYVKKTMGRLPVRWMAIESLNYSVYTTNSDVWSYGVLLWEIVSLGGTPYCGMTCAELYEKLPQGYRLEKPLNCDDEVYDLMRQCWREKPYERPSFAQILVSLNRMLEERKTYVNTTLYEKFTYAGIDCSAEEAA
# Method in brief: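 Recombinant human Tie2 kinase activity was read cell-free by fluorescence with electrophoretic mobility shift, 1 hour after dosing. The screen used 25 uM in duplicate, then concentration-response up to 50 uM. Signal loss was scored against DMSO.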
# [6] = target: human Vascular Endothelial Growth Factor Receptor 3 (VEGFR3), FLT4 (gene 2324) (UniProt P35916); experiment: NVS_ENZ_hVEGFR3: NovaScreen (NVS) Enzymatic Assay for human Vascular Endothelial Growth Factor Receptor 3 (VEGFR3) (AID 2283229)
# Method in brief: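 Cell-free recombinant VEGFR3 kinase reaction with fluorescent substrate, read 1 h after dosing by electrophoretic mobility shift separation of substrate and product. Single-concentration duplicate screen at 25 uM, then concentration-response up to 50 uM; loss of activity versus DMSO.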
# [7] = target: human Vascular Endothelial Growth Factor Receptor 2 (VEGFR2), KDR (gene 3791) (UniProt P35968); experiment: NVS_ENZ_hVEGFR2: NovaScreen (NVS) Enzymatic Assay for human Vascular Endothelial Growth Factor Receptor 2 (VEGFR2) (AID 2283230)
# Sequence of human Vascular Endothelial Growth Factor Receptor 2 (VEGFR2), KDR (gene 3791) (P35968 whole entry, looked up): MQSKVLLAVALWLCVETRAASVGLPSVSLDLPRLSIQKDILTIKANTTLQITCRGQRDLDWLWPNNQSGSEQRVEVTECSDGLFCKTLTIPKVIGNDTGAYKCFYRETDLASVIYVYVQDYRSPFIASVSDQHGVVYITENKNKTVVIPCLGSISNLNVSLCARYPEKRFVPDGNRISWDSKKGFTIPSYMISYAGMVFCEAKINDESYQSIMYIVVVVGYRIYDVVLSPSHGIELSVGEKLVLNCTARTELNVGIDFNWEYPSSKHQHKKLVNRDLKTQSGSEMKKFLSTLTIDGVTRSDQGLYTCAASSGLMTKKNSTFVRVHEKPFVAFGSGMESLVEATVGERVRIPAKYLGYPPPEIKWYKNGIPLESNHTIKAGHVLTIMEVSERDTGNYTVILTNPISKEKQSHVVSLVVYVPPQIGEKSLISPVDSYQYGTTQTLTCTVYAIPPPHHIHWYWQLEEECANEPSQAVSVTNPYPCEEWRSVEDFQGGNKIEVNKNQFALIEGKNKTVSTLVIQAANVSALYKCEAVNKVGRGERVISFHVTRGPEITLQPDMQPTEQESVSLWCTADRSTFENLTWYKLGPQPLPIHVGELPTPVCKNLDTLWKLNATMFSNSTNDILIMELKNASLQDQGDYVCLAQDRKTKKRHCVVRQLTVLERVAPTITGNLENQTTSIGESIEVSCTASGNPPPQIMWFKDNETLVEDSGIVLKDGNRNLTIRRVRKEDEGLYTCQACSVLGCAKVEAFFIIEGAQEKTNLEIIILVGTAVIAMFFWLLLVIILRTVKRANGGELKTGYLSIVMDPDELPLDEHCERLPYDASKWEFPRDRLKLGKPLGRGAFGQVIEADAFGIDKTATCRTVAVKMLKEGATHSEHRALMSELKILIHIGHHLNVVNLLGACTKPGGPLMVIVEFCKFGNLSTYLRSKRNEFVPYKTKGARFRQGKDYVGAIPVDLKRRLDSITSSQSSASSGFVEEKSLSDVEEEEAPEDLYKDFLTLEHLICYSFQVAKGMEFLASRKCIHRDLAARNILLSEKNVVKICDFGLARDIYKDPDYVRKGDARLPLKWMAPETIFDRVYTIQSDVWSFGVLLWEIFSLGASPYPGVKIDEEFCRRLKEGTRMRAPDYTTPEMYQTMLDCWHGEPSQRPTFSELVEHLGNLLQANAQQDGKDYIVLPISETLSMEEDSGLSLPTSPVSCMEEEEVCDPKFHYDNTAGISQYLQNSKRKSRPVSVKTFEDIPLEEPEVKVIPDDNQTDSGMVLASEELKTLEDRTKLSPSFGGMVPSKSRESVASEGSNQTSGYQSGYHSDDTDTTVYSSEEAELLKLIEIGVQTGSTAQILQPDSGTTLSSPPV
# Method in brief: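 Cell-free recombinant VEGFR2 kinase, fluorescent substrate with electrophoretic mobility-shift separation; read 1 h after dosing. Screened at 25 uM in duplicate, hits to concentration-response up to 50 uM; loss-of-signal versus DMSO.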
# [8] = target: sheep Cyclooxygenase-1 (Cox1), PTGS1 (gene 443551) (UniProt P05979); experiment: NVS_ENZ_oCOX1: NovaScreen (NVS) Enzymatic Assay for sheep Cyclooxygenase-1 (Cox1) (AID 2283239);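 note: actives reduce cyclooxygenase activity so potencies are for inhibitors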
# Sequence of sheep Cyclooxygenase-1 (Cox1), PTGS1 (gene 443551) (P05979 whole entry, looked up): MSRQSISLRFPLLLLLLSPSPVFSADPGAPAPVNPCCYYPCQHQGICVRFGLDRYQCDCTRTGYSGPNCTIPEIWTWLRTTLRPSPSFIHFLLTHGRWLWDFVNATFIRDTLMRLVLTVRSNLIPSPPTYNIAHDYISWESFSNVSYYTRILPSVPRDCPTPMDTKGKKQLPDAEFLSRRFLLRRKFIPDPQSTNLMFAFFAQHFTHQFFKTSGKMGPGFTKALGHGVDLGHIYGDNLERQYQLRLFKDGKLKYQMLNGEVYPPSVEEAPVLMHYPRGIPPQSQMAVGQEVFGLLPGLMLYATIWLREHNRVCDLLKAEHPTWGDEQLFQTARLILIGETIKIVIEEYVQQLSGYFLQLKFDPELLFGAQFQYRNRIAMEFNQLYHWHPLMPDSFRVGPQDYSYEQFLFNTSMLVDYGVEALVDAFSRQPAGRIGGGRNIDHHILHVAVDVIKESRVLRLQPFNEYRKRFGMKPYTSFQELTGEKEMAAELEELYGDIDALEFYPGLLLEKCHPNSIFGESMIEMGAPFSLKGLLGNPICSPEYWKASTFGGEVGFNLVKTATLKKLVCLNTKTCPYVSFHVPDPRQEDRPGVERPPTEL
# Method in brief: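 Cell-free colorimetric assay of enzyme activity in a native extract of ovine seminal vesicles. Absorbance was read 0.66 hour after compound addition. Loss of signal relative to the DMSO negative control was scored, with actives from the 25 uM duplicate primary screen retested in concentration series.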
# [9] = test system: rat Monoamine Oxidase, MAO-A, Peripheral (MAOAP), gene 29253; experiment: NVS_ENZ_rMAOAP: NovaScreen (NVS) Enzymatic Assay for rat Monoamine Oxidase, MAO-A, Peripheral (MAOAP) (AID 2283237)
# Method in brief: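 Rat liver mitochondrial membranes served as the MAO-A source, with enzyme activity measured by radiometric scintillation counting 1.17 hours after dosing. Loss of signal was fitted against DMSO; primary screen used 25 uM in duplicate, follow-up used concentration series.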
# [10] = target: rat Monoamine Oxidase, MAO-B, Central (MAOBC), Maob (gene 25750) (UniProt P19643); experiment: NVS_ENZ_rMAOBC: NovaScreen (NVS) Enzymatic Assay for rat Monoamine Oxidase, MAO-B, Central (MAOBC) (AID 2283238)
# Sequence of rat Monoamine Oxidase, MAO-B, Central (MAOBC), Maob (gene 25750) (P19643 whole entry, looked up): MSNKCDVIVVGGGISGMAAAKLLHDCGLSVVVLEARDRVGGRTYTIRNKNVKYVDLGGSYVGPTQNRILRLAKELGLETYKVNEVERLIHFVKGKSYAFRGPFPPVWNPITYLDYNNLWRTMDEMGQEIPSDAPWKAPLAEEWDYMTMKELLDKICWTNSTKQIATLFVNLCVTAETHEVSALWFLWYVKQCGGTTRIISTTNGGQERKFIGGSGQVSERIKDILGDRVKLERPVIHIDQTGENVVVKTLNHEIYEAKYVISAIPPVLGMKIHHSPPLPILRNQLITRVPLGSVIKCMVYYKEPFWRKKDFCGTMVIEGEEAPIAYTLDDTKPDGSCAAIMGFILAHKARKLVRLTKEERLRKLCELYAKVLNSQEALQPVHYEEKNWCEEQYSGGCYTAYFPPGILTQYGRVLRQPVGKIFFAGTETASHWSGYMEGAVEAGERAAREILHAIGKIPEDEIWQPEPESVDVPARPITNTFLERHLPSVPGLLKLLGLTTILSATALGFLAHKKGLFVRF
# Method in brief: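 Rat brain tissue extract served as the cell-free MAO-B source; enzyme activity was read by scintillation counting 1.17 hours after compound addition. Loss of signal versus DMSO baseline was fitted; primary single-concentration screen at 25 uM, follow-up concentration-response up to 50 uM.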
# [11] = target: sheep Cyclooxygenase-2 (Cox2), PTGS2 (gene 443460) (UniProt P79208); experiment: NVS_ENZ_oCOX2: NovaScreen (NVS) Enzymatic Assay for sheep Cyclooxygenase-2 (Cox2) (AID 2283231)
# Sequence of sheep Cyclooxygenase-2 (Cox2), PTGS2 (gene 443460) (P79208 whole entry, looked up): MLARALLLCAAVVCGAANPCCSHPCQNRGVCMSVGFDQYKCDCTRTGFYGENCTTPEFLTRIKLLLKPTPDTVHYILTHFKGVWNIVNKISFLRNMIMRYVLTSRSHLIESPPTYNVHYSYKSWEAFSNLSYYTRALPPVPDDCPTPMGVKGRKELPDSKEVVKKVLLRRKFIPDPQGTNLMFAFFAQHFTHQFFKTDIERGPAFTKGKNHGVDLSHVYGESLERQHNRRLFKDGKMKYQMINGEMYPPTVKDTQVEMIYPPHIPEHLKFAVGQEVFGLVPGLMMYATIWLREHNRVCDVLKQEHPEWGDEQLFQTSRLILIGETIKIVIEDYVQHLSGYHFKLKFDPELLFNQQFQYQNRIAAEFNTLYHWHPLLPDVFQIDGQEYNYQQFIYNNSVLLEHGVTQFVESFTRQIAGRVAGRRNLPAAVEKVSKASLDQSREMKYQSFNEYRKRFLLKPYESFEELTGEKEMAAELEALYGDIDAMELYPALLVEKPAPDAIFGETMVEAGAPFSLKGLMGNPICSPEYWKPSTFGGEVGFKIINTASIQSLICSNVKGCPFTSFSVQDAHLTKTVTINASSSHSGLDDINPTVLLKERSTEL
# Method in brief: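 Enzyme from ovine placenta, cell-free; colorimetric absorbance read 0.66 hour after dosing, loss of signal vs DMSO. Screened in duplicate at 25 uM, then concentration-response up to 50 uM.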
# [12] = target: rat Adenylate Cyclase, Forskolin Stimulated, Adcy5 (gene 64532) (UniProt Q04400); experiment: NVS_ENZ_rACFSKBinding: NovaScreen (NVS) Enzymatic Assay for rat Adenylate Cyclase, Forskolin Stimulated (AID 2283232)
# Method in brief: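 Rat forebrain membrane preparation, cell-free, read 1 h after dosing by filter-based scintillation counting. Primary screen in duplicate at 25 uM; actives (e.g. ≥30% inhibition) rerun in concentration-response up to 50 uM; fit versus DMSO.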
# [13] = target: rabbit Imidazoline 2 Central (I2C), CKB (gene 100009085) (UniProt P00567); experiment: NVS_ENZ_rabI2C: NovaScreen (NVS) Enzymatic Assay for rabbit Imidazoline 2 Central (I2C) (AID 2283228)
# Method in brief: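 Rabbit brain membranes, cell-free; readout by filter-based scintillation counting 1.5 hours after dosing, loss of signal vs DMSO. Initial duplicate test at 25 uM, then concentration-response with 50 uM top concentration.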
# [14] = target: rat Constitutive Nitric Oxide Synthase (CNOS), Nos1 (gene 24598) (UniProt P29476); experiment: NVS_ENZ_rCNOS: NovaScreen (NVS) Enzymatic Assay for rat Constitutive Nitric Oxide Synthase (CNOS) (AID 2283236)
# Method in brief: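 Enzyme activity in rat brain membrane preparation, read 1 h after dosing by filter-based radiometric scintillation counting. Primary screen in duplicate at 25 uM; actives (e.g., ≥30% inhibition) then run in concentration-response up to 50 uM.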
# [15] = target: rat Catechol-O-Methyl Transferase (COMT), Comt (gene 24267) (UniProt P22734); experiment: NVS_ENZ_rCOMT: NovaScreen (NVS) Enzymatic Assay for rat Catechol-O-Methyl Transferase (COMT) (AID 2283235)
# Sequence of rat Catechol-O-Methyl Transferase (COMT), Comt (gene 24267) (P22734 whole entry, looked up): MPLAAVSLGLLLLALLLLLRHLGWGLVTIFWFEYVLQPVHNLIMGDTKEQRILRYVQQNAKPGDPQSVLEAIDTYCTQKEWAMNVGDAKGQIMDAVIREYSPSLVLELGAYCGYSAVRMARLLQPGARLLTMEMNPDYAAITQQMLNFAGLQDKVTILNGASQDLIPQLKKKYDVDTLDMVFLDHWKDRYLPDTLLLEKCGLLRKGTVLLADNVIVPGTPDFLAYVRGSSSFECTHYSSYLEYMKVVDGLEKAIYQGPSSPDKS
# Method in brief: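 Cell-free enzyme activity with protein extracted from rat dorsal striatum, measured by HPLC with absorbance detection. Compounds screened at 25 uM in duplicate; actives then run in concentration-response up to 50 uM, loss of signal versus DMSO.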
# [16] = target: human Protein Tyrosine Phosphatase Receptor Type M (PTPRM), PTPRM (gene 5797) (UniProt P28827); experiment: NVS_ENZ_hPTPRM: NovaScreen (NVS) Enzymatic Assay for human Protein Tyrosine Phosphatase Receptor Type M (PTPRM) (AID 2283215)
# Method in brief: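 Cell-free recombinant PTPRM with fluorogenic substrate; product separated from substrate by electrophoretic mobility shift and read by fluorescence, 1.33 h after dosing. Primary screen single concentration (25 uM) in duplicate; actives retested in concentration series; loss of signal versus DMSO.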
smiles,measurement,setting,value
Oc1ccc(C(c2ccc(O)cc2)(C(F)(F)F)C(F)(F)F)cc1,outcome,[1],inactive
same,AC50,[2],25 µM (active)
same,AC50,[3],38.7 µM (active)
same,AC50,[4],42.9 µM (active)
same,AC50,[5],36.3 µM (active)
Clc1ccc(C(c2ccccc2Cl)C(Cl)(Cl)Cl)cc1 (stereo not given),outcome,[5],inactive
same,outcome,[6],inactive
same,outcome,[7],inactive
same,outcome,[8],inactive
CCOC(=O)C(O)(c1ccc(Cl)cc1)c1ccc(Cl)cc1,outcome,[7],inactive
Cc1cc(O)ccc1Cl,AC50,[9],19.1 µM (active)
same,AC50,[10],13.6 µM (active)
Cc1cccc(C)c1N,outcome,[11],inactive
CC(C)(c1ccccc1)c1ccc(O)cc1,outcome,[7],inactive
same,outcome,[12],inactive
same,outcome,[10],inactive
Cc1ccc(O)c(C)c1,AC50,[11],18.4 µM (active)
CN(C)c1nc(=O)n(C2CCCCC2)c(=O)n1C,AC50,[13],9.76 µM (active)
same,outcome,[14],inactive
CCCCCCCCCc1ccc(O)cc1,outcome,[8],inactive
CCC(=O)O[C@H]1CC[C@H]2[C@@H]3CCC4=CC(=O)CC[C@]4(C)[C@H]3CC[C@]12C,outcome,[11],inactive
ClC(Cl)=C(c1ccc(Cl)cc1)c1ccc(Cl)cc1,outcome,[7],inactive
same,outcome,[8],inactive
Cc1ccccc1CO[C@@H]1C[C@@]2(C(C)C)CC[C@]1(C)O2,outcome,[15],inactive
O=S(=O)(O)C(F)(F)C(F)(F)C(F)(F)C(F)(F)C(F)(F)C(F)(F)F,outcome,[16],inactive
same,AC50,[2],11.4 µM (active)
same,outcome,[3],inactive
same,outcome,[5],inactive
same,outcome,[7],inactive
CCC(C)c1cc([N+](=O)[O-])cc([N+](=O)[O-])c1O (stereo not given),outcome,[7],inactive
same,AC50,[15],1.1 µM (active)
Oc1ccc(Cl)cc1Cl,AC50,[10],7.6 µM (active)
CCCCCCCCCC[N+](C)(C)CCCCCCCCCC,AC50,[13],11.8 µM (active)
same,AC50,[7],26 µM (active)
CCCCCCOC(=O)c1ccccc1C(=O)OCCCCCC,outcome,[2],inactive
